The panel holds about 83,000 compounds, 20% with a hit somewhere; the sample as a whole holds those more often.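 For each line, cells grew in 96-well plates with the test compound present at a single concentration for 48 hours.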 Calls of active or inactive are those of the source. How the source made its calls: active means growth percent below 10; inactive means the rest.

The subject of the first experiment is COLO 205 colon. As to the kind of experiment: NCI-60 one-dose screen, 48 h (100 = growth as untreated, 0 = no growth, -100 = all killed). The note with it: 10 µM unless noted.
Take `COc1ccc(/C=N/Nc2cc(=O)[nH]c3ccc(Cl)cc23)cc1`: the growth was 83.3% (inactive).
On the same count and under the same terms, the figure for `CCCCCCN(CCCCCC)c1ccc(/C=C2/SC(=O)NC2=O)c(C)c1` is 109% (inactive); for `CC(=O)Oc1ccccc1C(=O)N=C1[Se]CCCN1C(=O)c1ccccc1OC(C)=O` it is 114% (inactive).
Regarding `CC(C)OC(=O)Nc1ccc(-c2nc(-c3cccc(OCCN4CCOCC4)c3)c(-c3ccnc(Br)c3)[nH]2)cc1`, the growth was -5.63% (active).
On to `Cc1cc2nc3ccc(N=Nc4ccc(N(C)C)cc4)cc3n(-c3ccccc3)c-2cc1=N`, for which the growth was -86.8% (active).
As to `CCCCn1c(-c2ccc(-c3nc(-c4ccc(Cl)cc4)no3)cc2)nc(-c2ccccc2)c1-c1ccccc1`, the growth was 98.8% (inactive).
As to `Oc1c(I)cc(I)cc1CNCCCN(Cc1ccccn1)Cc1ccccn1`, the growth is -34.2% (active).
On to `C/C(=N/NC(N)=S)c1sc(Nc2cccc(Cl)c2)nc1C`, for which the growth was 84.9% (inactive).
Still for that read-out and setting: the figure for `Cc1nn(-c2ccccc2)c2c1N=c1s/c(=C\c3ccc(C(F)(F)F)cc3)c(=O)n1CN2` is 85.6% (inactive).
Same read-out and setting: the figure for `O=C(O)CCC(=O)Nc1nnc(-c2ccccc2)s1` is 108% (inactive).
Still for that read-out and setting: the figure for `Oc1ccc(Cl)cc1Cc1cc(Cl)cc(Cl)c1O` is 114% (inactive).
Consider `O=c1c2cccc(Cl)c2sc2c(NCCCNCCO)nc3ccccc3c12`, for which the growth was -61.4% (active).
Consider `COc1cc(C2CC(c3cccc(Br)c3)=NN2C(C)=O)cc(OC)c1OC` (stereo unspecified), for which the growth was 2.52% (active).
Same read-out and setting: the value for `COc1ccc(-c2nc(NN)c3c(C)nn(-c4ccc(F)cc4)c3n2)cc1` was 35.4% (inactive); that for `CCOC(=O)NCCc1ccccc1` was 112% (inactive).
On the same count and under the same terms, the figure for `COc1ccccc1/C=C1\Oc2cc(OCCN3CCC(Cc4ccccc4)CC3)ccc2C1=O` is 38.4% (inactive); for `O=C(COc1ccc(/C=C2\Cc3ccc(Cl)cc3C2=O)cc1)Nc1nc2ccccc2s1` it is 116% (inactive); for `CCc1cccc2c3c(sc12)C(c1ccc(F)cc1)C(C#N)=C(N)O3` (stereo unspecified) it is 5.48% (active).
Regarding `Cc1ccc(C(=O)N/N=C/c2cccc([N+](=O)[O-])c2)cn1`, the growth is 112% (inactive).
`CCOC(=O)C1=C(N)Oc2c(sc3c(C)cccc23)C1c1ccc(Cl)cc1` (stereo unspecified): the growth was 20.3% (inactive).
The same measure, in the same setting: the value for `COc1ccc(-n2c(N)c(-c3nc4ccccc4[nH]3)cc(C#N)c2=O)cc1` was 105% (inactive).
Same read-out and setting: the value for `Cc1cc2nc3cc(C)c(N)cc3[n+](-c3ccccc3)c2cc1N` was 61.1% (inactive); that for `COc1c(N2CC3CCCN(C(C)=O)C3C2)c(F)cc2c(=O)c(C(=O)N[C@H]3C(O)[C@@H](O)C(CO)O[C@H]3O)cn(C3CC3)c12` (stereo partly specified) was 110% (inactive).
Take `COc1ccc(C2CC(c3ccc(Nc4nc(Nc5ccc(F)cc5)nc(Nc5ccc(Cl)cc5)n4)cc3)=NN2C(C)=O)cc1` (stereo unspecified): the growth is 96.1% (inactive).
The same measure, in the same setting: the value for `O=c1[nH][n+](-c2ccc(Br)cc2)no1` was 56.2% (inactive); that for `O=C(CSc1nccc(Nc2ccc(S(=O)(=O)Nc3nccs3)cc2)n1)c1ccc(C(F)(F)F)cc1` was 112% (inactive).
Take `COc1cc(C2CC(c3ccc(N(C)C)cc3)=NN2C(C)=O)cc(OC)c1OC` (stereo unspecified): the growth is 19.2% (inactive).
Same read-out and setting: the figure for `COc1ccc2c(c1)c(-c1ccc(-c3cn(C)c4ccc(OC)cc34)o1)cn2C` is 16.3% (inactive); for `COc1ccc(CN2c3ccccc3CCc3ccccc32)cc1F` it is -13.9% (active); for `CC(=O)N1N=C(c2ccc(Nc3nc(Nc4ccc(F)cc4)nc(Nc4ccc(Cl)cc4)n3)cc2)CC1c1ccc(Cl)cc1` (stereo unspecified) it is 94.3% (inactive).
In the case of `COc1ccc(OC)c(/C=C/c2nnc(Nc3ccccc3)o2)c1`, the growth was 129% (inactive).
On the same count and under the same terms, the figure for `COc1cc2cc(Oc3ccc(NC(=O)Nc4ccc(Cl)c(C(F)(F)F)c4)cc3)c(C)nc2cc1OCCN1CCOCC1` is -28.3% (active); for `CCOC(=O)C1=C(N)Oc2c(sc3c(C)cccc23)C1c1ccc(F)cc1` (stereo unspecified) it is -1.13% (active).
For the molecule `NCCCNc1nc2ccccc2c2c(=O)c3cccc(F)c3sc12`, the growth was -43.7% (active).
Same read-out and setting: the figure for `CCc1ccc(Oc2c(-c3ccc(OCc4ccc(Cl)cc4)cc3O)n[nH]c2C(F)(F)F)cc1` is 95.7% (inactive); for `COc1ccc2sc3c(NCCCNCCO)nc4ccccc4c3c(=O)c2c1` it is -35.4% (active); for `COc1nc2ccccc2cc1-c1nc2c(cnn2-c2ccc(Br)cc2)c(=O)[nH]1` it is -50.2% (active).
On the same count and under the same terms, the value for `Cc1oc2nc[nH]c(=O)c2c1C(=O)/C=C/c1ccc(Br)cc1` was 3.83% (active).

A further experiment concerns DU-145 prostate. The description is as above. The following applies: 10 µM unless noted.
Take `COc1ccc(/C=N/Nc2cc(=O)[nH]c3ccc(Cl)cc23)cc1`: the growth is 64.7% (inactive).
Take `CCCCCCN(CCCCCC)c1ccc(/C=C2/SC(=O)NC2=O)c(C)c1`: the growth was 102% (inactive).
Still for that read-out and setting: the figure for `CC(=O)Oc1ccccc1C(=O)N=C1[Se]CCCN1C(=O)c1ccccc1OC(C)=O` is 15.8% (inactive); for `CC(C)OC(=O)Nc1ccc(-c2nc(-c3cccc(OCCN4CCOCC4)c3)c(-c3ccnc(Br)c3)[nH]2)cc1` it is 63.8% (inactive); for `Cc1cc2nc3ccc(N=Nc4ccc(N(C)C)cc4)cc3n(-c3ccccc3)c-2cc1=N` it is -98.2% (active).
Regarding `CCCCn1c(-c2ccc(-c3nc(-c4ccc(Cl)cc4)no3)cc2)nc(-c2ccccc2)c1-c1ccccc1`, the growth is 93.4% (inactive).
Same read-out and setting: the value for `Oc1c(I)cc(I)cc1CNCCCN(Cc1ccccn1)Cc1ccccn1` was -45.8% (active); that for `C/C(=N/NC(N)=S)c1sc(Nc2cccc(Cl)c2)nc1C` was 81.7% (inactive); that for `Cc1nn(-c2ccccc2)c2c1N=c1s/c(=C\c3ccc(C(F)(F)F)cc3)c(=O)n1CN2` was 117% (inactive).
Take `O=C(O)CCC(=O)Nc1nnc(-c2ccccc2)s1`: the growth was 105% (inactive).
Same read-out and setting: the value for `Oc1ccc(Cl)cc1Cc1cc(Cl)cc(Cl)c1O` was 33.2% (inactive); that for `O=c1c2cccc(Cl)c2sc2c(NCCCNCCO)nc3ccccc3c12` was 13.9% (inactive).
`COc1cc(C2CC(c3cccc(Br)c3)=NN2C(C)=O)cc(OC)c1OC` (stereo unspecified): the growth was 20% (inactive).
Same read-out and setting: the figure for `COc1ccc(-c2nc(NN)c3c(C)nn(-c4ccc(F)cc4)c3n2)cc1` is 37.9% (inactive); for `CCOC(=O)NCCc1ccccc1` it is 118% (inactive).
On the same count and under the same terms, the figure for `COc1ccccc1/C=C1\Oc2cc(OCCN3CCC(Cc4ccccc4)CC3)ccc2C1=O` is 102% (inactive); for `O=C(COc1ccc(/C=C2\Cc3ccc(Cl)cc3C2=O)cc1)Nc1nc2ccccc2s1` it is 115% (inactive).
On the same count and under the same terms, the value for `CCc1cccc2c3c(sc12)C(c1ccc(F)cc1)C(C#N)=C(N)O3` (stereo unspecified) was 24.5% (inactive); that for `Cc1ccc(C(=O)N/N=C/c2cccc([N+](=O)[O-])c2)cn1` was 100% (inactive); that for `CCOC(=O)C1=C(N)Oc2c(sc3c(C)cccc23)C1c1ccc(Cl)cc1` (stereo unspecified) was 21.6% (inactive).
As to `COc1ccc(-n2c(N)c(-c3nc4ccccc4[nH]3)cc(C#N)c2=O)cc1`, the growth was 87.9% (inactive).
On to `Cc1cc2nc3cc(C)c(N)cc3[n+](-c3ccccc3)c2cc1N`, for which the growth is 72.9% (inactive).
Regarding `COc1c(N2CC3CCCN(C(C)=O)C3C2)c(F)cc2c(=O)c(C(=O)N[C@H]3C(O)[C@@H](O)C(CO)O[C@H]3O)cn(C3CC3)c12` (stereo partly specified), the growth was 112% (inactive).
As for `COc1ccc(C2CC(c3ccc(Nc4nc(Nc5ccc(F)cc5)nc(Nc5ccc(Cl)cc5)n4)cc3)=NN2C(C)=O)cc1` (stereo unspecified), the growth is 122% (inactive).
Still for that read-out and setting: the figure for `O=c1[nH][n+](-c2ccc(Br)cc2)no1` is 57.9% (inactive); for `O=C(CSc1nccc(Nc2ccc(S(=O)(=O)Nc3nccs3)cc2)n1)c1ccc(C(F)(F)F)cc1` it is 114% (inactive).
Same read-out and setting: the figure for `COc1cc(C2CC(c3ccc(N(C)C)cc3)=NN2C(C)=O)cc(OC)c1OC` (stereo unspecified) is 2.14% (active).
Regarding `COc1ccc2c(c1)c(-c1ccc(-c3cn(C)c4ccc(OC)cc34)o1)cn2C`, the growth is 107% (inactive).
For the molecule `COc1ccc(CN2c3ccccc3CCc3ccccc32)cc1F`, the growth is 8.55% (active).
On the same count and under the same terms, the figure for `CC(=O)N1N=C(c2ccc(Nc3nc(Nc4ccc(F)cc4)nc(Nc4ccc(Cl)cc4)n3)cc2)CC1c1ccc(Cl)cc1` (stereo unspecified) is 111% (inactive); for `COc1ccc(OC)c(/C=C/c2nnc(Nc3ccccc3)o2)c1` it is 93.3% (inactive).
Regarding `COc1cc2cc(Oc3ccc(NC(=O)Nc4ccc(Cl)c(C(F)(F)F)c4)cc3)c(C)nc2cc1OCCN1CCOCC1`, the growth is 25.2% (inactive).
The same measure, in the same setting: the value for `CCOC(=O)C1=C(N)Oc2c(sc3c(C)cccc23)C1c1ccc(F)cc1` (stereo unspecified) was 12.1% (inactive).
Turning to `NCCCNc1nc2ccccc2c2c(=O)c3cccc(F)c3sc12`, the growth is 12.6% (inactive).
On to `CCc1ccc(Oc2c(-c3ccc(OCc4ccc(Cl)cc4)cc3O)n[nH]c2C(F)(F)F)cc1`, for which the growth was 15% (inactive).
`COc1ccc2sc3c(NCCCNCCO)nc4ccccc4c3c(=O)c2c1`: the growth was 41% (inactive).
The same measure, in the same setting: the figure for `COc1nc2ccccc2cc1-c1nc2c(cnn2-c2ccc(Br)cc2)c(=O)[nH]1` is 24.5% (inactive).
Still for that read-out and setting: the figure for `Cc1oc2nc[nH]c(=O)c2c1C(=O)/C=C/c1ccc(Br)cc1` is 5.67% (active).

Values taken from PubChem BioAssay (NCI).
